ATXN2 expr inh = Primary qHTS for Inhibitors of ATXN expression; AID 1745845, 2022; HEK-293 ATXN2-luciferase reporter, luminescence, 24 h; 360,000 compounds, 0.72% hits; Potency, µM (series often up to 57 µM), usual class: inhibitors; further: nearly all actives have a fitted effect of over 55% in size
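qHTS (up to 57 uM final) was run with 24 h compound exposure of reporter cells at 37 °C. Each well was multiplexed: SteadyGlo luminescence measured ATXN2-luciferase expression after a fluorogenic Gly-Phe-AFC viability readout (25 uM final).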
Nrf2 block = Nrf2 qHTS screen for inhibitors | A549 ARE-Fluc reporter, luciferase luminescence, 18-24 h | AID 504444, 2011 | Potency, µM (doses to about 46 µM), actives largely listed as inhibitors | 360,000 compounds, 2.1% hits; further: nearly all actives have a fitted effect of over 60% in size
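Reporter: ARE-Fluc in A549. Exposure: 18-24 h, 37 °C, 5% CO2, 5% FBS OPTI-MEM. Readouts: fluorescent cytotoxicity (CellTiter-Fluor), then luminescent Nrf2 signal after BugLite.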
A549 viability = Nrf2 qHTS screen for inhibitors: counterscreen for cytotoxicity. A549 ARE-Fluc cells, CellTiter-Fluor viability, 18-24 h. Potency, µM (titrated, usually from 46 µM), most hits filed as inhibitors. 390,000 compounds, 0.16% hits
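A549 ARE_Fluc cells in 5% FBS OPTI-MEM were exposed to compounds in concentration-response for 18-24 h at 37 deg C. Viability was read by CellTiter-Fluor fluorescence (Ex 405/Em 525) after 30 min, before the luciferase read.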
Nrf2 activator = qHTS of Nrf2 Activators. AREc32 ARE-luciferase reporter (MCF7-derived line), luminescence, 24 h. Potency, µM (top dose mostly 46.1 µM), actives largely listed as activators. 410,000 compounds, 0.31% hits; further: nearly all actives have a fitted effect of over 65% in size
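Quantitative high-throughput format: AREc32 reporter cells, 1000 per well, received compound by pin transfer and were incubated 24 hr at 37 deg C, 5% CO2, before Steady-Glo luminescence detection.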
ATXN viability = Viability Counterscreen for Primary qHTS for Inhibitors of ATXN expression. Potency, µM (highest dose often 56.7 µM), most hits filed as cytotoxic. AID 651635, 2014. 400,000 compounds, 0.49% hits. S2 cells (HEK-293 line with an ATXN2-luciferase reporter) viability, CellTiter-Fluor protease fluorescence, 24 h; further: nearly all actives have a fitted effect of over 40% in size
Numbers stand for hits; i = inactive; ? = inconclusive; nt = no result shown; [ ] = remark or other dose. A selection: hits, their analogues and other compounds. The true share with any hit is near 2.9%. The call rests on the fitted dose curve; in most records, active means well fitted curve in the direction sought with a large enough effect; inconclusive means small, poorly fitted or top-dose-only effect, or another doubt; inactive means no such curve, though single readings can be large; an effect the other way counts as inactive or inconclusive.

SMILES	ATXN2 expr inh	Nrf2 block	A549 viability	Nrf2 activator	ATXN viability
COC(=O)C1=C(C)NC(=S)N(C(C)=O)C1c1ccc(OC)c(OC)c1 (stereo unspecified)	i	15µM	i	i	i
O=C(CCCC(=O)N/N=C\c1ccccn1)N/N=C\c1ccccn1	i	i	i	i	i
Nc1nc(CSC(=S)N2CCN(c3ccccc3)CC2)nc(Nc2ccccc2)n1	i	16µM	i	i	i
CN(c1ccc(C(=O)Nc2ccc(S(=O)(=O)N3CCCC3)cc2)cc1)S(C)(=O)=O	i	9.2µM	i	i	i
CCOc1ccc(NS(=O)(=O)c2ccc(C(=O)NCCCN3CCOCC3)cc2)cc1	i	?	i	i	i
COc1ccc(CC(=O)Nc2ccc3nc(Nc4cccc(Cl)c4)cc(C)c3c2)cc1OC	?	16µM	i	i	nt
COc1ccc(-c2cc(C)no2)cc1S(=O)(=O)N1CCN(c2cccc(C)c2)C(C)C1 (stereo unspecified)	nt	?	i	i	i
O=C(NCCCc1ccccc1)c1cccc(Br)c1	nt	i	i	i	i
CN(C)CCNc1ccc(-c2nn(C)c(=O)c3ccccc23)cc1[N+](=O)[O-]	i	i	i	i	?
CCOC(=O)C1=C(CCl)NC(=O)NC1c1ccc2c(c1)OCO2 (stereo unspecified)	i	15µM	i	i	i
CC1C(=O)N(Cc2cn(CCC3OCCCO3)nn2)CCS(=O)(=O)N1Cc1ccc(-c2cccc(CO)c2)cc1 (stereo unspecified)	i	nt	nt	i	i
O=C(Nc1cccc(Br)c1)c1ccc(CN2CCc3ccccc3C2)cc1	i	8.2µM	i	i	i
NS(=O)(=O)c1ccc(N/N=C/c2ccc[nH]2)c([N+](=O)[O-])c1	nt	8.2µM	i	i	?
O=C(CSc1nnc(CNC(=O)c2cccs2)o1)Nc1ccccc1	nt	i	i	i	i
c1ccc2c(c1)Nc1ccncc1S2	i	29µM	i	i	i
O=C(C(NS(=O)(=O)c1cccs1)c1ccccc1)N1CCN(c2ccccc2F)CC1 (stereo unspecified)	i	i	i[1.84 µM]	i	i
CC(C)C[C@H]1CNC(=S)N1CC1CCCN1C[C@H](CC(C)C)N1C[C@H](CC(C)C)N(CC2CCCCCC2)C1=S (stereo partly specified)	i	?	i	i	i
CCOc1ccc(C(=O)CC(C(=O)O)N2CCCCC2)cc1 (stereo unspecified)	i	i	i	16µM	i
COc1ccc(-c2nc3ccccc3o2)cc1NC(=O)c1cccnc1	i	i	i	i	?
O=C(CCCSc1nc2ccccc2[nH]1)N1CCN(c2ccc([N+](=O)[O-])cc2)CC1	?	?	i	i	?
CC(C)C(c1nnnn1C1CCCC1)N(C)C1CCCCC1 (stereo unspecified)	i	i	i	i	i
Cc1ccc(C(=O)CN2CCN(c3ccccn3)CC2)c(C)c1	i	i	i	i	i
CCOc1ccc(NC(=O)CCC(=O)N/N=C2\CCCc3ccccc32)cc1	i	i	i	i	i
CC(C)CC(=O)Nc1c(C(=O)N2CCN(c3ccccc3F)CC2)oc2ccccc12	nt	25.9µM	i	i	nt
COc1ccc(N(CC(=O)N2CCN(c3ccccc3)CC2)S(=O)(=O)c2c(C)nn(C)c2C)cc1	i	i	i	i	i
SMILES	ATXN2 expr inh	Nrf2 block	A549 viability	Nrf2 activator	ATXN viability
O=C(C(c1ccccc1)c1ccccc1)N1CC[C@@]2(O)CCCC[C@H]2C1	i	i	i	i	i
CC(NC(=O)CCCn1cc([N+](=O)[O-])cn1)c1ccccc1 (stereo unspecified)	i	i	i	i	i
COc1cccc(/C=N/Nc2ncnc(Cl)c2N)c1O	?	i	i	i	11.2µM
N#CC(C#N)=C1C=CC=CN1/C(=C\c1ccco1)C(=O)c1ccc(Br)cc1	17.8µM	?	?	?	?
O=C(COC(=O)CCN1C(=O)/C(=C\C=C\c2ccccc2)SC1=S)Nc1ccc(Br)cc1	?	?	i	i	?
CC[C@]12c3[nH]c4ccc(Cl)cc4c3CCN1C(=O)[C@@H](CC(=O)NCc1cccc(C(F)(F)F)c1)C[C@@H]2C(=O)N1CCN(C(=O)c2ccco2)CC1	?	?	?	i	28.2µM
O=C(Nc1cc(Cl)cc(Cl)c1)N1CCN(C(=O)C2CCCO2)CC1 (stereo unspecified)	i	16.4µM	i	i	i
CC1CN(S(=O)(=O)c2cccc(C(=O)N=c3sccn3C)c2)CC(C)O1 (stereo unspecified)	i	11.6µM	i	i	i
CC(C)c1ccc2[nH]c(O)c(N=NC(=O)c3cccc(S(=O)(=O)Nc4ccccc4Cl)c3)c2c1	i[11.3 µM]	?	i	i	i
COc1ccc2c(Sc3ccc(C)cc3)c(C(=O)NC(C)C)[nH]c2c1	i	23µM	i	i	i
Cc1cccc2sc(NNC(=O)c3cc(-c4cccs4)nc4ccccc34)nc12	?	23µM	?	i	?
O=C(NC1CC(=O)N(c2ccc(Cl)cc2)C1)c1ccc2c(c1)OCO2 (stereo unspecified)	nt	nt	i	i	nt
COc1ccc(/C=C2\CCC(C3CCCC3)C2=O)cc1 (stereo unspecified)	i	?	i	i	i
CCOc1ccccc1NC(=O)c1ccc(NC(=O)c2ccco2)cc1	i	23.1µM	i	i	i
Cn1c(N2CCN(S(=O)(=O)c3ccc(Cl)cc3)CC2)nc2ccccc21	i	?	i	i	i
Cc1cc(C)c2sc(N(CCCN(C)C)C(=O)c3ccc(S(=O)(=O)N4CCCc5ccccc54)cc3)nc2c1	?	i	i	i	28.2µM
Brc1cccc(-c2nnc(-c3ccccc3)o2)c1	i	?	i	3.2µM	i
Clc1ccc2c(N/N=C/c3ccccc3Br)ccnc2c1	?	10µM	?	i	?
CCN(Cc1ccccc1)S(=O)(=O)c1ccc(C(=O)N(CCCN(C)C)c2nc3c(C)c(C)ccc3s2)cc1	i	18µM	?	i	?
Cc1cc(C)c(-n2c(SCc3nc4ccccc4s3)n[nH]c2=O)c(C)c1	i	16µM	i	i	i
COc1ccc(C(CCNCc2ccc(N(C)C)cc2)c2ccccc2)cc1 (stereo unspecified)	?	i	i	i	22µM
COc1ccc(C(=O)N/C(=C\c2ccco2)C(=O)NC2CCS(=O)(=O)C2)cc1 (stereo unspecified)	i	i	i	i	i
CCOC(=O)c1ccc2c(c1)n(CC)c(/C=C/N(C)c1ccccc1)[n+]2CC	i	3.3µM	?	i	i
O=C(Nc1nnc(-c2ccccc2)o1)c1ccc(Cl)cc1	20µM	?	i	i	nt
Cn1c(=NC(=O)c2ccco2)sc2ccccc21	i	?	i	?	i
COc1cc2c(cc1OC)C(CC(=O)O)N(C(=O)Nc1cc(OC)c(OC)c(OC)c1)CC2 (stereo unspecified)	nt	nt	i	i	nt
Cc1ccc(CNC(=O)c2cc3c(s2)CS(=O)(=O)C3)cc1	i	i	i	i	i

Source: PubChem (National Center for Advancing Translational Sciences (NCATS))
